For 13 compounds, growth results are on record in PubChem BioAssay (NCI).

This is part of a sample that, as a whole, favours compounds with a hit. Of some 83,000 tested, about 20% had one in any assay.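 Plates (96-well) were seeded with cells, treated with compound at one concentration, and incubated for 48 hours before percent growth was determined.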 Values without a mark were called inactive. The source made the active and inactive calls. The calls were made as follows: active = growth percent below 10; inactive = the rest.

Assay in all cases: NCI-60 one-dose screen, 48 h (100 = growth as untreated, 0 = no growth, -100 = all killed)
Holding throughout (conditions): 10 µM unless noted

In test [1] the test system is NCI-H23 lung.
Test [2] deals with NCI-H226 lung.
Test [3] relates to NCI-H322M lung.
Test [4] has as its system HOP-62 NSCLC.
Test [5] relates to NCI-H460 lung.
Test [6] deals with HOP-92 NSCLC.
Test [7] deals with A549/ATCC NSCLC.
Test [8] has as its system 786-0 renal.
The test system of test [9] is COLO 205 colon.
Test [10] deals with NCI-H522 lung.

In the case of `CCOC(=O)c1[nH]c2c(c1C)-c1[nH]c(=O)c(S(=O)(=O)c3ccccc3)cc1SC2`, the growth in test [1] was 35.4% [100 µM]; in test [2] it was 37.9% [100 µM]; in test [3] it was 42.4% [100 µM]; in test [4], 34.3% [100 µM]; in [5], 38.2% [100 µM]; in [6] it was -27.4% [100 µM] (active). In addition, the growth in [7] is 43.7% [100 µM]; in test [8] it was 21.1% [100 µM]; in test [9], -25.8% [100 µM] (active).

Consider `Cc1ccc2nc(/C(C#N)=C(/CCCO)NC(Cc3ccccc3)C(=O)OCc3ccccc3)[nH]c(=O)c2c1` (configuration not stated), for which the growth is 43% in test [1]; 103% in test [2]; 94.4% in test [3]; 88.2% in [4]; 110% in test [5]; 108% in [6]. For the same compound, the growth in [7] was 114%; in [8] it was 93.9%; in [9], 87.8%.

Take `COc1cccc(Nc2ncnc3cc(NC(=O)CCl)ccc23)c1`: the growth was -50.9% (active) in test [1]; -48.3% (active) in test [2]; 37.5% in test [3]; -89.8% (active) in test [4]; -72.7% (active) in test [5]; -74.8% (active) in test [6]. Moreover, the growth is -27.7% (active) in test [7], -89.7% (active) in [8] and -90% (active) in test [9].

With `COc1cc(/C=C/C(=O)c2ccc(-n3cc(CN4CCN(c5cc6c(cc5F)c(=O)c(C(=O)O)cn6C5CC5)CC4)nn3)cc2)ccc1O`, the growth was 91.4% in test [1]; 82.1% in [2]; 80.2% in test [3]; 67.7% in [4]; 66.7% in [5]; 79.3% in [6]. For the same compound, the growth in test [10] was 83.9%; in test [8] it was 53.9%; in [9], 106%.

Regarding `NC(=O)c1c(NC(=O)c2cccc(C(F)(F)F)c2)sc2c1CCC(=O)C2`, the growth in test [1] was -2.9% (active); in test [2] it was 34.2%; in test [3], 61.6%; in test [4] it was 28.2%; in test [5], 5.67% (active); in test [6] it was -45.1% (active). The growth is -37.6% (active) in test [10], 17.8% in test [8] and -51.2% (active) in test [9].

`COc1ccc(C(=O)/C=C/c2ccc(Cl)cc2)cc1S(=O)(=O)Nc1c(N)nc(SC)[nH]c1=O`: the growth in test [1] was 84.1%; in test [2], 83.2%; in test [3], 27.7%; in [4], 32.6%; in [5], 84%; in test [6], 73.7%. The growth in test [10] is 59.7%; in test [8] it was 31%; in [9], 49.8%.

Regarding `C#CC#CC#CC#CC#CC#CC#CC#CCC1OC[C@H](COC(=O)O[C@@H](C(=O)O[C@H]2C[C@@]3(O)[C@@H](OC(=O)c4ccccc4)[C@@H]4[C@]5(OC(C)=O)CO[C@@H]5C[C@H](O)[C@@]4(C)C(=O)[C@H](OC(C)=O)C(=C2C)C3(C)C)[C@@H](NC(=O)c2ccccc2)c2ccccc2)O1` (some centres not stated), the growth is 32.9% in test [1]; 50.7% in test [2]; 31.6% in test [3]; 38.5% in test [4]; 10.3% in test [5]; 67.6% in test [6]. For the same compound, the growth in [7] was 32.3%; in test [8], 48.8%; in [9], 23%.

For `N[C@H]1CCC[C@@H]1NCCCCN1C(=O)c2cccc3cc([N+](=O)[O-])cc(c23)C1=O`, the growth in test [1] is 47.7%; in [2] it was 34.4%; in test [3], 53.4%; in test [4], 38.4%; in test [5], 13.7%; in test [6] it was 30.1%. Also, the results for the growth in test [7], in [8] and in test [9] were 27.6%, 31% and 26%, respectively.

Consider `C=C1C(=O)O[C@H]2[C@H]1CC/C(COC(=O)/C=C/C(=O)OC/C1=C/CC[C@@]3(C)O[C@H]3[C@H]3OC(=O)C(=C)[C@@H]3CC1)=C\CC[C@@]1(C)O[C@@H]21`, for which the growth was 94.1% in test [1]; 80.6% in test [2]; 101% in [3]; 96.6% in test [4]; 100% in [5]; 19% in [6]. Moreover, the growth in test [7] is 88.6%; in [8] it was 5.31% (active); in [9], 11.3%.

For `CCOC(=O)CC1CSC(Nc2ccccc2)=N1` (configuration not stated), the growth was 98% in test [1]; 105% in test [2]; 96.5% in test [3]; 100% in test [4]; 109% in test [5]; 120% in [6]. Also, the values for the growth in test [7], in test [8] and in test [9] were 95.3%, 98.7% and 125%, respectively.

`O=C(/C=C(O)/C=C/c1cccc2[nH]ccc12)/C=C/c1cccc2[nH]ccc12`: the growth was 80.5% in test [1]; 99.5% in test [2]; 98.9% in test [3]; 76.4% in test [4]; 98.3% in test [5]; 62.1% in test [6]. In addition, the results for the growth in [10], in test [8] and in test [9] were 34%, 86% and 55.8%, respectively.

Regarding `CCN1CCN(c2cc(C)nc(N(CCNc3ccnc4cc(Cl)ccc34)Cc3ccc4c(c3)OCO4)n2)CC1`, the growth was 13.6% in [1]; 47.7% in [2]; 28.3% in test [3]; -14.3% (active) in test [4]; 8.38% (active) in test [5]; 44.6% in test [6]. The growth in [7] was 2.91% (active); in test [8], -76.8% (active); in test [9], -89.5% (active).

As for `O=C1/C=C/[C@@H](O)[C@@H]2C[C@@H](O)C[C@H]2/C=C/CCC[C@@H](O)CCO1`, the growth was 77.1% in test [1]; 77.3% in [2]; 99.3% in [3]; 103% in test [4]; 110% in test [5]; 98% in test [6]. Besides, the figures for the growth in [10], in test [8] and in [9] were 108%, 61.5% and 114%, respectively.
